PubChem BioAssay (Tox21)
Records with an inconclusive call do not appear. Entries that show only a call come without a potency. A number with no mark means an inactive call. Activity calls are given as the source filed them. Unless noted, the call rests on the fitted dose curve; in most records, active means well fitted curve in the direction sought with a large enough effect in the repeat runs; inconclusive means weak or mixed curves; inactive means no such curve, though single readings can be large; an effect the other way counts as inactive or inconclusive.

Legend:
[1] = qHTS assay to identify small molecule agonists of the peroxisome proliferator-activated receptor delta (PPARd) signaling pathway - cell viability counter screen (AID 743211); further: nearly all actives have a fitted effect of over 55% in size; further: potency means the concentration at half of the fitted maximal effect
Method in brief: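 Viability of GeneBLAzer PPARd UAS-bla HEK293H cells was assessed after 17 h compound incubation at 37C, using CellTiter-Glo reagent added after the reporter read and luminescence recorded 30 min later.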

[2] = molecular target: Peroxisome proliferator-activated receptor delta (Homo sapiens) (UniProt Q03181); test: qHTS assay to identify small molecule agonists of the peroxisome proliferator-activated receptor delta (PPARd) signaling pathway (AID 743212; calls by dose curve;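 further: HEK293H cells with PPARd UAS beta-lactamase reporter GeneBLAzer system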)
Peroxisome proliferator-activated receptor delta (Homo sapiens), sequence (Q03181 whole entry, looked up): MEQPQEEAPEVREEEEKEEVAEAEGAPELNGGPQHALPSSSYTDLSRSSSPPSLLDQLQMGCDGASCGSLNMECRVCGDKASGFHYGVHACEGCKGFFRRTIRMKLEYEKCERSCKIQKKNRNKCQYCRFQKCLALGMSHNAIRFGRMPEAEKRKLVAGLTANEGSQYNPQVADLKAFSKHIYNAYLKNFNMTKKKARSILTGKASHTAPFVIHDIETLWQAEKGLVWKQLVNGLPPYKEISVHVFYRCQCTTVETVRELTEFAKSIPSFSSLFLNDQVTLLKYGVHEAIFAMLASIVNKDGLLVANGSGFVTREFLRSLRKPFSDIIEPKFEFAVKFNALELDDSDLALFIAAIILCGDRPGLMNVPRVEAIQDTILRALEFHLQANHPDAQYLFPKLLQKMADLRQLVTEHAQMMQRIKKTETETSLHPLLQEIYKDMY
Method in brief: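 Beta-lactamase reporter read by fluorescence (LiveBLAzer B/G FRET, 2 h, room temperature). Test agents, in DMSO, incubated at 37 C with PPARd-bla HEK293H cells.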

[3] = qHTS assay to identify small molecule antagonists of the peroxisome proliferator-activated receptor delta (PPARd) signaling pathway - cell viability counter screen (AID 743213); further: nearly all actives have a fitted effect of over 50% in size
Method in brief: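 CellTiter-Glo was added to PPARd-bla HEK293H wells following 17 h compound treatment in the presence of 300 nM L165041. Luminescence was recorded after 30 min at room temperature.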

[4] = molecular target: Peroxisome proliferator-activated receptor delta (Homo sapiens) (UniProt Q03181); test: qHTS assay to identify small molecule antagonists of the peroxisome proliferator-activated receptor delta (PPARd) signaling pathway (AID 743215; active means well fitted inhibition curve with a large enough effect in the signal ratio in the repeat runs, not every such curve was filed as active; the % refers to the signal ratio;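 further: cells stimulated with agonist L165041 at 300 nM final during compound exposure; series mostly up to about 62 µM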)
Method in brief: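 Fluorescence from cleaved LiveBLAzer B/G FRET substrate (2 h, room temperature) reports PPARd-driven beta-lactamase in HEK293H UAS-bla cells. Cells had been treated 17 h at 37 C with compound plus 300 nM final L165041.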

[5] = molecular target: Bile acid receptor (Homo sapiens) (UniProt Q96RI1); test: qHTS assay to identify small molecule antagonists of the farnesoid-X-receptor (FXR) signaling pathway (AID 743217; active means well fitted inhibition curve with a large enough effect in the signal ratio in the repeat runs, not every such curve was filed as active; the % refers to the signal ratio)
Bile acid receptor (Homo sapiens), sequence (Q96RI1 whole entry, looked up): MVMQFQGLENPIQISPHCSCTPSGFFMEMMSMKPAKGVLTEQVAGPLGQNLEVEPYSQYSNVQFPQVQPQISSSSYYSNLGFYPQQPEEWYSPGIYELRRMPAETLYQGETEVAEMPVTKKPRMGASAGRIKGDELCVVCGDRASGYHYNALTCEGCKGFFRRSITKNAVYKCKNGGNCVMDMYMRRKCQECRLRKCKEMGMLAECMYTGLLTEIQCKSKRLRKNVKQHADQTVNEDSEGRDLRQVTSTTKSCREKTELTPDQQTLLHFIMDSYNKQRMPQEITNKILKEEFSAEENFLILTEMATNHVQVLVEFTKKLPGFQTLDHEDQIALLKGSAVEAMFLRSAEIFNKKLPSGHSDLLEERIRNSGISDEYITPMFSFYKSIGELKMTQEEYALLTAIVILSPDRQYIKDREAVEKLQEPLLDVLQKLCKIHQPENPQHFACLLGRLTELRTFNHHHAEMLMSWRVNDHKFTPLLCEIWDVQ
Method in brief: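 FRET fluorescence after 2 h room-temperature LiveBLAzer loading gives the readout. Prior step: FXR-bla HEK 293T cells, seeded and incubated 5 h, received test compounds plus 50 uM final CDCA for 16 h at 37 °C.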

[6] = qHTS assay to identify small molecule agonists of the farnesoid-X-receptor (FXR) signaling pathway - cell viability counter screen (AID 743218); further: nearly all actives have a fitted effect of over 45% in size; further: potency means the concentration at half of the fitted maximal effect
Method in brief: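 Readout: CellTiter-Glo luminescence, 30 min RT, multiplexed after the FXR-bla FRET reading. HEK 293T FXR-UAS-bla cells received compound 5 h post-plating and were incubated 16 h at 37 C.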

[7] = molecular target: Bile acid receptor (Homo sapiens) (UniProt Q96RI1); test: qHTS assay to identify small molecule agonists of the farnesoid-X-receptor (FXR) signaling pathway (AID 743220; active means well fitted activation curve with a large enough effect in the signal ratio in the repeat runs, not every such curve was filed as active; the % refers to the signal ratio)
Method in brief: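 FXR-UAS-bla HEK 293T cells carrying a UAS-driven beta-lactamase reporter were plated for 5 h at 37C/5% CO2, then exposed to DMSO-dissolved Tox21 10K compounds for 16 h at 37C. A LiveBLAzer B/G FRET substrate was loaded for 2 h at room temperature before fluorescence reading.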

[8] = qHTS assay to identify small molecule antagonists of the farnesoid-X-receptor (FXR) signaling pathway - cell viability counter screen (AID 743221; active means well fitted cell-killing curve with a large enough effect in the repeat runs, not every such curve was filed as active; further: nearly all actives have a fitted effect of over 50% in size)
Method in brief: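 Quantitative HTS of the Tox21 10K library run in parallel with the beta-lactamase reporter read. HEK 293T cells carrying a UAS-driven bla reporter got compound and 50 uM CDCA (final) for 16 h; ATP-based luminescence followed.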

[9] = molecular target: Vitamin D3 receptor (Homo sapiens) (UniProt P11473); test: qHTS assay to identify small molecule agonists of the vitamin D receptor (VDR) signaling pathway (AID 743222; calls by dose curve)
Vitamin D3 receptor (Homo sapiens), sequence (P11473 whole entry, looked up): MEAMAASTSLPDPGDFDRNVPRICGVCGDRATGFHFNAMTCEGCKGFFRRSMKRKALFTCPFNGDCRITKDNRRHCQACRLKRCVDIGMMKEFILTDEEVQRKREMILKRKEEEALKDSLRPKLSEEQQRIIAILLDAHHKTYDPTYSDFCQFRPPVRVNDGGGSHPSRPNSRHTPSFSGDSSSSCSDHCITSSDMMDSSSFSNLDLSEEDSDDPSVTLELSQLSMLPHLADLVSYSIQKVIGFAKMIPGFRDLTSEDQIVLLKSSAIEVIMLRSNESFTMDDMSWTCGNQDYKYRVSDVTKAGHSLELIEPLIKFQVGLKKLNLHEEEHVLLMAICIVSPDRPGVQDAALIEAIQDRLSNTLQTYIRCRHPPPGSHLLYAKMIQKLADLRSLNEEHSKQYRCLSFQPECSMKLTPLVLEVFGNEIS
Method in brief: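 Following 4 h attachment at 37C, VDR-bla cells (2,000 per well) received DMSO-dissolved compounds or controls. After 16 h incubation, LiveBLAzer B/G FRET substrate was added and fluorescence read 2 h later at room temperature.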

[10] = qHTS assay to identify small molecule antagonists of the vitamin D receptor (VDR) signaling pathway - cell viability counter screen (AID 743225); further: nearly all actives have a fitted effect of over 50% in size; further: potency means the concentration at half of the fitted maximal effect
Method in brief: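 Cells (VDR-UAS-bla HEK 293T) are plated, rested 4 h at 37C, dosed with compound and 3 nM final 1-alpha,25-dihydroxy vitamin D3, and incubated 16 h. Viability is taken from CellTiter-Glo luminescence in the reporter wells.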

[11] = qHTS assay to identify small molecule agonists of the NFkB signaling pathway (AID 1159509; active means well fitted curve in the direction sought with a large enough effect in the signal ratio in the repeat runs, not every such curve was filed as active; the % refers to the signal ratio; further: series mostly up to about 61 µM)
Method in brief: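 Beta-lactamase reporter assay run in quantitative high-throughput format on an NF-kB-responsive ME-180 line, with 5 hr compound treatment and a FRET-based blue/green fluorescence readout.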

[12] = qHTS assay to identify small molecule agonists of the NFkB signaling pathway - cell viability counter screen (AID 1159515; calls by dose curve; further: nearly all actives have a fitted effect of over 55% in size; further: potency means the concentration at half of the fitted maximal effect)
Method in brief: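 Plate 2,000 NFkB-bla ME-180 cells/well; incubate overnight. Add compounds, 5 hr at 37 C. Add FRET substrate, 1.5 hr RT. Add CellTiter-Glo, 30 min RT; read luminescence.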

[13] = qHTS assay to identify small molecule antagonists of the retinoid-related orphan receptor gamma (ROR-gamma) signaling pathway - cell viability counter screen (AID 1159520); further: nearly all actives have a fitted effect of over 50% in size
Method in brief: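 Tet-on ROR gamma CHO cells (1,000/well) were plated 4 hr, given compounds in DMSO for 2 hr at 37 C, then induced with 1 uM final doxycycline for 16 hr. Viability was read as ATP by CellTiter-Glo luminescence after 30 min.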

[14] = molecular target: Nuclear receptor ROR-gamma (Homo sapiens) (UniProt P51449); test: qHTS assay to identify small molecule antagonists of the retinoid-related orphan receptor gamma (ROR-gamma) signaling pathway (AID 1159521)
Method in brief: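 RORγ antagonism is scored from reduced reporter luminescence in Tet-on CHO cells. Induction used 1 uM final doxycycline hyclate for 16 h at 37 C, following a 2 h compound exposure.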

[15] = qHTS assay to identify small molecule agonists of the AP-1 signaling pathway - cell viability counter screen (AID 1159525; calls by dose curve; further: nearly all actives have a fitted effect of over 55% in size)
Method in brief: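 Each titration point was normalised to DMSO and tetra n-octyl ammonium bromide controls. The read was Cell Titer Glo luminescence after 30 min at RT, following 5 h compound exposure of ME-180 AP-1-bla cells at 37 °C.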

[16] = qHTS assay to identify small molecule agonists of the AP-1 signaling pathway (AID 1159526; calls by dose curve)
[17] = qHTS assay to identify small molecule agonists of the vitamin D receptor (VDR) signaling pathway - cell viability counter screen (AID 743224)
Method in brief: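 In parallel with the bla FRET readout, cytotoxicity toward VDR-bla cells after 16 h compound exposure was assessed by CellTiter-Glo, with luminescence recorded after a 30 min room-temperature incubation.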

[18] = molecular target: Vitamin D3 receptor (Homo sapiens) (UniProt P11473); test: qHTS assay to identify small molecule antagonists of the vitamin D receptor (VDR) signaling pathway (AID 743223; active means well fitted inhibition curve with a large enough effect in the signal ratio in the repeat runs, not every such curve was filed as active; the % refers to the signal ratio)
Method in brief: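 Fluorescence from LiveBLAzer B/G FRET substrate, read after 2 h at room temperature, reflects beta-lactamase reporter activity in VDR-bla cells treated 16 h at 37C with compounds and agonist 1alpha,25-dihydroxyvitamin D3 (3 nM final).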

[19] = qHTS assay to identify small molecule agonists of the endoplasmic reticulum stress response signaling pathway (AID 1159516; active means well fitted activation curve with a large enough effect in the signal ratio in the repeat runs, not every such curve was filed as active; the % refers to the signal ratio)
Method in brief: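 Beta-lactamase expression from the ER stress response element in HeLa reporter cells is quantified with the LiveBLAzer B/G FRET substrate, read at 405 nm excitation after 2 hr at room temperature, following 5 hr compound treatment at 37 C.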

[20] = qHTS assay to identify small molecule agonists of the endoplasmic reticulum stress response signaling pathway - cell viability counter screen (AID 1159517; calls by dose curve)
Method in brief: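 Cytotoxicity of test compounds toward ESRE-bla HeLa cells was assessed after 5 hr exposure. The luminescent CellTiter-Glo signal was measured 30 min after reagent addition.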

| SMILES | Potency [1] | outcome [2] | Potency [3] | Potency [4] | outcome [5] | Potency [6] | Potency [7] | Potency [8] | outcome [9] | Potency [10] | outcome [11] | Potency [12] | Potency [13] | Potency [14] | Potency [15] | outcome [16] | Potency [17] | outcome [18] | Potency [19] | Potency [20] |
| --- | --- | --- | --- | --- | --- | --- | --- | --- | --- | --- | --- | --- | --- | --- | --- | --- | --- | --- | --- | --- |
| ClC1=C(Cl)C1(Cl)Cl | inactive | inactive | inactive | inactive | inactive | inactive | inactive | inactive | inactive | inactive | inactive | inactive | inactive | inactive | inactive | inactive |  |  |  |  |
| CC1CCc2nccnc21 (centres undefined) | inactive | inactive |  | inactive |  | inactive | inactive | inactive | inactive | inactive | inactive | inactive | inactive | inactive | inactive | inactive |  |  |  |  |
| CCOC(=O)C(C)O (centres undefined) | inactive | inactive | inactive | inactive | inactive | inactive | inactive | inactive | inactive | inactive | inactive | inactive | inactive | inactive | inactive | inactive |  |  |  |  |
| CCC1CCC(CCC(=O)O)C1 (centres undefined) | inactive |  | inactive |  | inactive | inactive | inactive | inactive |  |  | inactive | inactive | inactive | inactive | inactive | inactive | inactive |  |  |  |
| Cc1cc([N+](=O)[O-])ccc1N | inactive | inactive | inactive | inactive | inactive | inactive | inactive | inactive | inactive | inactive | inactive | inactive | inactive |  | inactive | inactive | inactive | inactive |  |  |
| CC1=C2[C@@H]([C@H](C)CC[C@H]2/C=C(\C)C(=O)O)[C@H](O)C1 | inactive | inactive | inactive | inactive | inactive | inactive | inactive | inactive |  | inactive | inactive | inactive | inactive | inactive | inactive | inactive | inactive |  |  |  |
| O=c1[nH]c2cc(C(F)(F)F)c(N3CCOCC3)cc2n(CP(=O)(O)O)c1=O | inactive | inactive | inactive | inactive | inactive | inactive | inactive | inactive |  | inactive | inactive | inactive |  | inactive | inactive | inactive | inactive |  |  |  |
| CCN(CC)CCOc1ccccc1C(=O)CCc1ccccc1 |  |  |  | inactive | inactive | 11.9 µM (active) | inactive |  | inactive | inactive | inactive | 12 µM (active) | inactive | inactive | inactive |  | inactive | inactive |  |  |
| O=[N+]([O-])c1ccc2ncccc2c1 | inactive | inactive | inactive | inactive | inactive |  | inactive | inactive | inactive | inactive | inactive | inactive | inactive | inactive | inactive | inactive | inactive | inactive |  |  |
| COc1cc(C(C)=O)ccc1OCCCN1CCC(c2noc3cc(F)ccc23)CC1 | inactive | inactive | inactive |  |  | inactive |  | inactive |  | inactive | inactive | inactive | inactive | inactive | inactive |  | inactive |  |  |  |
| Cc1ccc2c(c1[N+](=O)[O-])C(=O)c1ccccc1C2=O | inactive | inactive | inactive | inactive |  | inactive | inactive | inactive | inactive | inactive | inactive | inactive | inactive | inactive |  |  | inactive |  |  |  |
| COC(C)(C)OC | inactive | inactive |  |  | inactive | inactive | inactive | inactive | inactive |  | inactive | inactive | inactive | inactive | inactive | inactive | inactive | inactive |  |  |
| CCCCCCCCCCCSCC(=O)O | 15.5 µM (active) |  |  |  |  |  |  | inactive |  | 21.9 µM (active) | inactive | inactive | inactive |  |  | inactive | inactive |  |  |  |
| CC(C)Cc1ccc(CC(=O)O)cc1 | inactive | inactive |  |  | inactive | inactive | inactive | inactive | inactive | inactive | inactive | inactive | inactive | inactive | inactive |  |  | inactive |  |  |
| Nc1c(Cl)cc(Cl)cc1[N+](=O)[O-] |  | inactive | inactive |  |  | inactive |  | inactive | inactive | inactive | inactive | inactive |  |  | inactive | inactive | inactive |  |  |  |
| O=C1OC(=O)c2c(Br)c(Br)c(Br)c(Br)c21 | inactive | inactive | inactive | inactive |  | inactive |  | inactive | inactive | inactive |  | inactive | inactive | inactive | inactive | inactive | inactive | inactive | inactive |  |
| CC(C)(C(=O)c1cccnc1)c1cccnc1 | inactive | inactive | inactive | inactive |  | inactive |  | inactive | inactive | inactive | inactive | inactive | inactive | inactive |  | inactive |  | inactive |  |  |
| CC1=CC[C@@]23C[C@@H]1C(C)(C)[C@@H]2CC[C@H]3C | inactive |  | inactive |  |  | inactive |  | inactive |  | inactive | inactive | inactive |  | inactive |  | inactive | inactive |  |  | inactive |
| COC(OC)OC |  |  | inactive |  |  | inactive |  | inactive | inactive | inactive | inactive | inactive | inactive | inactive |  | inactive | inactive | inactive |  |  |
